Source: PubChem BioAssay
hgDAF12 agonist = H. glycines DAF-12 receptor agonists, primary screen, cell-based, luminescence, HEK293, GAL4 fusion, UAS-luciferase; Nuclear hormone receptor DAF-12 (Heterodera glycines), GAL4 fusion; HEK293 GAL4-hgDAF12 UAS-luciferase reporter, agonist luminescence; normalized to butyrate control; activation, % at 6.8 µM; 1.8% of 370,000 active; AID 687014, 2013;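 active = activation above a cutoff set at the mean of all screened compounds plus 3 SD, cut at about 10% in these data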;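 note: 0% = DMSO wells and 100% = sodium butyrate wells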
DAX1 inh-1 = DAX1 (NR0B1) inhibitors, primary screen, cell-based, HEK293, Gal4-DAX1, luciferase luminescence | Nuclear receptor subfamily 0 group B member 1 (Homo sapiens), P51843 | AID 504766, 2011 | inhibition, % at 6.75 µM | 0.99% of 340,000 active | HEK293 Gal4-DAX1 luciferase reporter;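 active = inhibition above the mean over all tested compounds plus 3 SD, cut at about 4.2% in these data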;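 note: 0% = DAX1-transfected cells with DMSO and 100% = empty-vector control cells with DMSO; inhibition shows as a rise in luminescence from relieved DAX1 repression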
Target sequence (P51843 207-470 limits assumed): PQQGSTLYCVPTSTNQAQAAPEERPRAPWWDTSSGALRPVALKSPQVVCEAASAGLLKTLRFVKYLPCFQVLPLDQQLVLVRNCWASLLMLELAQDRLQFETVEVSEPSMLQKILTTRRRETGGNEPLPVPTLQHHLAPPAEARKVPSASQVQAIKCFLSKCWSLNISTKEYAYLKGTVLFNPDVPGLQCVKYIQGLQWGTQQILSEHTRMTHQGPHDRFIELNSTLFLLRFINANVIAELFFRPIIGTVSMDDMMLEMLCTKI
PolyA inh = polyadenylation inhibitors in yeast reporter cells, primary screen, luminescence, S. cerevisiae; 0.02% of 300,000 active; AID 1875, 2009; activity score, % at 12 µM; S. cerevisiae SKY197-pL101 polyadenylation reporter, beta-gal luminescence; efflux-impaired pdr1/pdr3 knockout yeast; score 100 = 6 SD above DMSO;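 active = lowest replicate activity score at least 50, where 100 means six control SD above control mean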;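 note: yeast exposed to compound for 9 h at 30 °C; higher score means more reporter readthrough which indicates perturbed polyadenylation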
DAX1 inh-2 = DAX1 (NR0B1) inhibitors on StAR promoter, primary screen, cell-based, luminescence, SF-1 (NR5A1), full-length DAX-1; HEK293T StAR-luciferase reporter, SF-1/DAX-1 repression relief; inhibition, % at 6.8 µM; 1.1% of 370,000 active; AID 652010, 2013;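 active = inhibition above the mean over all tested compounds plus 3 SD, cut at about 3.6% in these data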;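 note: 0% = DAX-1 cells with DMSO and 100% = cells lacking DAX-1 with DMSO; higher inhibition means more luminescence from relief of DAX-1 repression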
ssDAF12 agonist = S. stercoralis DAF-12 nuclear receptor activators, primary screen, cell-based, luminescence, HEK293, GRIP1 co-expression, lit1-tk-luc; activation, % at 6.8 µM; HEK293 ssDAF-12/GRIP1 lit1-tk-luc reporter; % of 3 µM dafachronic acid response; 1% of 370,000 active;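 active = activation above the mean over all tested compounds plus 3 SD, cut at about 0.9% in these data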;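 note: 0% = DMSO-only wells and 100% = 3 µM delta7-dafachronic acid wells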
hcDAF12 agonist = H. contortus DAF-12 nuclear receptor activators, primary screen, cell-based, luminescence, HEK293, lit1-tk-luc reporter. HEK293 hcDAF-12 lit1-tk-luc reporter; 0% DMSO, 100% Δ7-dafachronic acid. activation, % at 6.8 µM. 1.4% of 370,000 active;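 active = activation above the mean of all tested compounds plus 3 SD, cut at about 5.5% in these data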;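 note: 100% = response to 3 µM Δ7-dafachronic acid high control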
Starred values were filed as active, the others as inactive. Sampled rows, rich in hits. Any-hit rate of the full collection: about 4.1%.

For Cc1ccc(S(=O)(=O)N(C)c2ccc(C(=O)NCC(c3ccccc3)N3CCCC3)cc2)cc1 (stereo not given) the results were hgDAF12 agonist 0, DAX1 inh-1 3, DAX1 inh-2 4.0*, ssDAF12 agonist -1 and hcDAF12 agonist -1.
O=C(NCc1ccc2c(c1)CCO2)Nc1ccccc1 was read as hgDAF12 agonist 12*, DAX1 inh-1 3, PolyA inh -3, DAX1 inh-2 2, ssDAF12 agonist -1 and hcDAF12 agonist 0.
For Cc1csc(NC(=O)c2nc3nccc(C)n3n2)n1 the results were hgDAF12 agonist 4, DAX1 inh-1 0, PolyA inh 3, DAX1 inh-2 1, ssDAF12 agonist -1 and hcDAF12 agonist 1.
`Cc1nc(NC(=O)c2ccc(F)cc2)sc1C(=O)Nc1ccc2c(c1)CCC2` gave hgDAF12 agonist 2, DAX1 inh-1 0, PolyA inh 15, DAX1 inh-2 0, ssDAF12 agonist -1 and hcDAF12 agonist 2.
`NC(=O)c1ccccc1NC(=O)/C=C/C(=O)O` gave hgDAF12 agonist 9, DAX1 inh-1 2, PolyA inh 15, DAX1 inh-2 0, ssDAF12 agonist -1 and hcDAF12 agonist 0.
CCOC(=O)C1=CCN(S(=O)(=O)c2ccc(Cl)cc2)C1c1ccc(Cl)c(Cl)c1 (stereo not given) was read as hgDAF12 agonist 1, DAX1 inh-2 -2, ssDAF12 agonist -1 and hcDAF12 agonist -2.
`Cc1sc(N/N=C/c2ccco2)nc1-c1ccccc1` gave hgDAF12 agonist 5, DAX1 inh-1 -1, PolyA inh -3, DAX1 inh-2 0, ssDAF12 agonist 1.4* and hcDAF12 agonist 3.
CNC(C#Cc1ccccc1)c1ccccc1C(F)(F)F (stereo not given) was read as hgDAF12 agonist 0, ssDAF12 agonist -1 and hcDAF12 agonist -2.
`COc1cccc(Cn2nnc(C(=O)NCCc3ccc(Cl)cc3)c2N)c1` gave hgDAF12 agonist 3, DAX1 inh-1 5.5*, PolyA inh 7, DAX1 inh-2 -1, ssDAF12 agonist -2 and hcDAF12 agonist -1.
For CN(C=O)c1ccc(CSc2ccccc2)cc1 the results were hgDAF12 agonist 12*, DAX1 inh-1 0, DAX1 inh-2 1, ssDAF12 agonist -1 and hcDAF12 agonist 6.
COc1ccc(NC(=O)Nc2cccc(OC)c2)cc1 was read as hgDAF12 agonist 7, DAX1 inh-1 0, PolyA inh 8, DAX1 inh-2 2, ssDAF12 agonist -1 and hcDAF12 agonist 2.
CCOC(=O)[C@H]1[C@H]2COc3cc(OC)ccc3[C@@H]2N2C(=O)CN(C)C(=O)[C@@]12C was read as hgDAF12 agonist 0, DAX1 inh-1 0, DAX1 inh-2 0, ssDAF12 agonist -1 and hcDAF12 agonist -1.
For COc1ccc(C(CC(=O)c2ccc(C)cc2)Sc2ccccc2N)cc1 (stereo not given) the results were hgDAF12 agonist 6, DAX1 inh-1 1, DAX1 inh-2 3, ssDAF12 agonist 0 and hcDAF12 agonist 5.7*.
Screening O=C(COC(=O)c1ccccc1O)Nc1cccnc1Cl returned hgDAF12 agonist -1, DAX1 inh-1 0, PolyA inh 17, DAX1 inh-2 -1, ssDAF12 agonist -2 and hcDAF12 agonist 0.
For O=C(NCc1ccco1)OC1CCC12CCC(c1ccccc1)CC2 (stereo not given) the results were hgDAF12 agonist 2, ssDAF12 agonist -1 and hcDAF12 agonist -1.
`COc1ccc(-n2cnc3sc(-c4ccccc4)cc3c2=O)cc1` gave hgDAF12 agonist 8, DAX1 inh-1 5.0*, PolyA inh -13, DAX1 inh-2 3, ssDAF12 agonist 0 and hcDAF12 agonist 4.
`CC(C1CC1)N(Cc1ccccc1)C(=S)Nc1ccccc1` (stereo not given) gave hgDAF12 agonist 5, DAX1 inh-1 0, PolyA inh 10, DAX1 inh-2 1, ssDAF12 agonist -1 and hcDAF12 agonist 0.
CCCc1ccc(S(=O)(=O)N2CCN(C(=O)CN3C(=O)NC(C)(C4CC4)C3=O)CC2)cc1 (stereo not given) was read as hgDAF12 agonist -2, DAX1 inh-1 4.3*, DAX1 inh-2 1, ssDAF12 agonist -1 and hcDAF12 agonist 1.
Screening Nc1c(-c2ccc(Cl)cc2)cnc2c(-c3ccc(F)cc3)cnn12 returned hgDAF12 agonist 13*, DAX1 inh-1 5.0*, PolyA inh -14, DAX1 inh-2 2, ssDAF12 agonist 1 and hcDAF12 agonist 5.
Nc1c(Br)cc2c([nH]c(=O)c3ccccc32)c1Br was read as hgDAF12 agonist 4, DAX1 inh-1 0, DAX1 inh-2 -2, ssDAF12 agonist 2.4* and hcDAF12 agonist 6.3*.
COC(=O)Cc1ccc(NC(=O)c2ccc(Br)o2)cc1 was read as hgDAF12 agonist 12*, DAX1 inh-1 0, PolyA inh -2, DAX1 inh-2 0, ssDAF12 agonist -1 and hcDAF12 agonist 3.
For O=C(COC(=O)c1cc2ccccc2cc1O)Nc1cccnc1Cl the results were hgDAF12 agonist 2, DAX1 inh-1 0, PolyA inh -8, DAX1 inh-2 0, ssDAF12 agonist 1.0* and hcDAF12 agonist 4.
`Cc1ccc(-c2[nH]ncc2/C=N/n2c(COc3ccccc3C)nc3ccccc3c2=O)cc1` gave hgDAF12 agonist 13*, DAX1 inh-1 -2, PolyA inh 8, DAX1 inh-2 -1, ssDAF12 agonist -1 and hcDAF12 agonist 0.
Screening Fc1ccc(-c2nc3c4ccccc4ccn3c2CC2CCCCC2)cc1 returned hgDAF12 agonist 4, DAX1 inh-2 2, ssDAF12 agonist 1.6* and hcDAF12 agonist 6.4*.
For CCC1CCCCN1CCCNC(=O)c1ccc2nc(N3CCCCC3)sc2c1 (stereo not given) the results were hgDAF12 agonist 11*, DAX1 inh-1 1, PolyA inh inconclusive, DAX1 inh-2 2, ssDAF12 agonist 1 and hcDAF12 agonist 5.6*.
For CSc1nc2sc3c(c2c(=O)[nH]1)CC(C)(C)OC3 the results were hgDAF12 agonist -1, DAX1 inh-1 -1, PolyA inh -7, DAX1 inh-2 0, ssDAF12 agonist -1 and hcDAF12 agonist 1.
For COc1ccc(C/C(N)=N/OC(=O)CCc2ccccc2)cc1 the results were hgDAF12 agonist 1, DAX1 inh-1 1, PolyA inh 0, DAX1 inh-2 0, ssDAF12 agonist -1 and hcDAF12 agonist -1.
